From article PMC7862700, “An all-to-all approach to the identification of sequence-specific readers for epigenetic DNA modifications on cytosine”

How the values were obtained:
Assay in all cases: DAPPL (digital affinity profiling via proximity ligation, sequencing); 10 mM Tris-HCl pH 7.5, 50 mM NaCl, 1 mM DTT, 4% glycerol, room temperature, 30 min; GST-TFs on glutathione beads, 16-mer random dsDNA library, 0.1% formaldehyde crosslink after washing; high values mean tight binding
Conditions in all cases: protein: recombinant; tags: N-terminal GST; dsDNA, one strand shown
ERF = biological target: T1, ERF (Homo sapiens, UniProt P50548 1-548)
T1 sequence: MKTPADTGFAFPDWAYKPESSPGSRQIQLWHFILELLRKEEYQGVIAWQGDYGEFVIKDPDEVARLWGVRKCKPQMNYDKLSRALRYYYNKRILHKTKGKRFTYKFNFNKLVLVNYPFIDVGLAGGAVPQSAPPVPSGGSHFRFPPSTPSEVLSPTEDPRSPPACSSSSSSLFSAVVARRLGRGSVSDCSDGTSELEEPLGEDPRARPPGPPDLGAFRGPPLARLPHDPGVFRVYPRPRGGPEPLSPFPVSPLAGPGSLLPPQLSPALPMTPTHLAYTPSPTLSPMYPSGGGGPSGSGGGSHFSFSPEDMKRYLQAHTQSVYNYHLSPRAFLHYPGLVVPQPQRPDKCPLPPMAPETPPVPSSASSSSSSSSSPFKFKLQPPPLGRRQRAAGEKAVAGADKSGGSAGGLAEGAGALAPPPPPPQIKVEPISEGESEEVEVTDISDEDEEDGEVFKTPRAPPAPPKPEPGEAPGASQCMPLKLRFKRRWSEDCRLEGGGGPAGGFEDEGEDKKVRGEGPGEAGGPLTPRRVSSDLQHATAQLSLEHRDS
Outline: (§1)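 Binding signal is given per hexamer as its read frequency for a factor divided by its frequency in the tag-only sample. GST-fused human transcription factors were expressed in yeast, captured on glutathione beads, barcoded with DNA and pooled with that sample, then incubated with 200 nmole of a 16-mer random double-stranded DNA library in Tris/NaCl/DTT/glycerol buffer for 30 min at room temperature. The pools were then washed, crosslinked, proximity-ligated, amplified by PCR and sequenced on an Illumina NextSeq500.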

ETV3L = biological target: T2, ETV3L (Homo sapiens, UniProt Q6ZN32 1-361)
T2 sequence: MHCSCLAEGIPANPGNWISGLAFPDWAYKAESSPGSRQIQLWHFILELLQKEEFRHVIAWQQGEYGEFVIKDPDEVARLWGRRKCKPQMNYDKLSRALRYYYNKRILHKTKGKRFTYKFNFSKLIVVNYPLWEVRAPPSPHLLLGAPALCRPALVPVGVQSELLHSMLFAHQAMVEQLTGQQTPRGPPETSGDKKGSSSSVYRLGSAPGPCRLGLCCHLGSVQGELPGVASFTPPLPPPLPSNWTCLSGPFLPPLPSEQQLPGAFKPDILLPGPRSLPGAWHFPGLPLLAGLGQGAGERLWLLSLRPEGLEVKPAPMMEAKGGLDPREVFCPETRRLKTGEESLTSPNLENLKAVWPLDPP
Outline: as §1

ETS2 = biological target: T3, ETS2 (Homo sapiens, UniProt P15036 1-469)
T3 sequence: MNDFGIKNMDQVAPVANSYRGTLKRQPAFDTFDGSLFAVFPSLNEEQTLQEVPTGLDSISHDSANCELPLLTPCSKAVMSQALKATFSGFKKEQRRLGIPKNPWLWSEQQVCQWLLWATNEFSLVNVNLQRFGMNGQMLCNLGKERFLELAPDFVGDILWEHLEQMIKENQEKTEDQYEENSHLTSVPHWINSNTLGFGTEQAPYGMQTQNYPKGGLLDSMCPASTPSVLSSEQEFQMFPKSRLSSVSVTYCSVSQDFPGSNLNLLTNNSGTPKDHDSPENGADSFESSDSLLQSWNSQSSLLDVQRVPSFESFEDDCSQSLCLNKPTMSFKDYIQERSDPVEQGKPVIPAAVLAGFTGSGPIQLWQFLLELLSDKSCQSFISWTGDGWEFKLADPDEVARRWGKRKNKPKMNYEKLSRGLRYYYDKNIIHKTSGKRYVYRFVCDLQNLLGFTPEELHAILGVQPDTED
Outline: as §1

SPDEF = biological target: T4, SPDEF (Homo sapiens, UniProt O95238 1-335)
T4 sequence: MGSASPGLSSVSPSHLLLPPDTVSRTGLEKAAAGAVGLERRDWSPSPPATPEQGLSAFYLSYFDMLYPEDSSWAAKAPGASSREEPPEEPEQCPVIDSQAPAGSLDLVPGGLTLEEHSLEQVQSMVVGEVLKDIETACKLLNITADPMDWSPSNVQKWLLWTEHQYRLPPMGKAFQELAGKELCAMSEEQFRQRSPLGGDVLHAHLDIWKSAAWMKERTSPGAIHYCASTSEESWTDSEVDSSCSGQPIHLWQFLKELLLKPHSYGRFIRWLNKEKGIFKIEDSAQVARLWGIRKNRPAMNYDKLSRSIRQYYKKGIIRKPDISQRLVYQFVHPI
Outline: as §1

ETV7 = biological target: T5, ETV7 (Homo sapiens, UniProt Q9Y603 1-341)
T5 sequence: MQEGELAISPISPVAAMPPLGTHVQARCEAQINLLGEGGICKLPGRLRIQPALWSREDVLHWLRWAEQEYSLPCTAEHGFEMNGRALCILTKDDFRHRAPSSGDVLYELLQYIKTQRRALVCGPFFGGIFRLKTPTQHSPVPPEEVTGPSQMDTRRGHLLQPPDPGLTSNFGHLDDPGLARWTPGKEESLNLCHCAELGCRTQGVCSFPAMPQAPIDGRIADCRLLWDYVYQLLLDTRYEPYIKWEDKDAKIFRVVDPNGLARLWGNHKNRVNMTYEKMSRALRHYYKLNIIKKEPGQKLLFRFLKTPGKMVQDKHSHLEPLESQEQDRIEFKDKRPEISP
Outline: as §1

ELF5 = biological target: T6, ELF5 (Homo sapiens, UniProt Q9UKW6-2 1-255)
T6 sequence: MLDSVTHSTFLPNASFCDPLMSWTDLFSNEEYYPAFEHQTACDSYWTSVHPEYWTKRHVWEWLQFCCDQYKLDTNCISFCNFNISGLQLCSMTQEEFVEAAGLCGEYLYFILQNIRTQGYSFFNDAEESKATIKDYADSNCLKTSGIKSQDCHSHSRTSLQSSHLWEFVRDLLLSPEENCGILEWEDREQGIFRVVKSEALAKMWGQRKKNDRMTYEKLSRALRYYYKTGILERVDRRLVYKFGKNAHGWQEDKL
Outline: as §1

ETV3 = biological target: T7, ETV3 (Homo sapiens, UniProt P41162-2 1-143)
T7 sequence: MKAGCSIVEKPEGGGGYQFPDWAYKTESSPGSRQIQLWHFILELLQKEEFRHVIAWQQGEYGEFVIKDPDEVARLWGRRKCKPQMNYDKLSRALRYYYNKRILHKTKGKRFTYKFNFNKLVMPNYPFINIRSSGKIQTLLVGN
Outline: as §1

ETV6 = ETV6 (Homo sapiens, UniProt P41212 1-452)
Chain of ETV6 (P41212 whole entry): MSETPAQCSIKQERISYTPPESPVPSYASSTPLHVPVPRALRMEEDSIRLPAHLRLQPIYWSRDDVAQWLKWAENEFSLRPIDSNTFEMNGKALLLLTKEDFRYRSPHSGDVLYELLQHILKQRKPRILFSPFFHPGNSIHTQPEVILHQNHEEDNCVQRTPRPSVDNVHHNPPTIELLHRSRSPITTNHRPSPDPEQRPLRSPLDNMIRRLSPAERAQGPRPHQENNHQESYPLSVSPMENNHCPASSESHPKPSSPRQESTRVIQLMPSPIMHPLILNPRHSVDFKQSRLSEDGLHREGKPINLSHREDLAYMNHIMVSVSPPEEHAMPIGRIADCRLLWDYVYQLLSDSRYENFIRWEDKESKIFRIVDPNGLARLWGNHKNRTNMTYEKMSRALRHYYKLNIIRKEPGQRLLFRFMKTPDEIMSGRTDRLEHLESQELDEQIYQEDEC
Outline: as §1

Sequence | binding signal (ERF) | binding signal (ETV3L) | binding signal (ETS2) | binding signal (SPDEF) | binding signal (ETV7) | binding signal (ELF5) | binding signal (ETV3) | binding signal (ETV6)
GTATAT | 1.11 fold enrichment (6-mer frequency, TF over GST control) | 1.16 fold enrichment (6-mer frequency, TF over GST control) | 1.14 fold enrichment (6-mer frequency, TF over GST control) | 1.37 fold enrichment (6-mer frequency, TF over GST control) | 1.13 fold enrichment (6-mer frequency, TF over GST control) | 1.15 fold enrichment (6-mer frequency, TF over GST control) | 1.25 fold enrichment (6-mer frequency, TF over GST control) | 1.09 fold enrichment (6-mer frequency, TF over GST control)
TACCCG | 1.41 fold enrichment (6-mer frequency, TF over GST control) | 1.56 fold enrichment (6-mer frequency, TF over GST control) | 1.42 fold enrichment (6-mer frequency, TF over GST control) | 1.59 fold enrichment (6-mer frequency, TF over GST control) | 1.43 fold enrichment (6-mer frequency, TF over GST control) | 1.5 fold enrichment (6-mer frequency, TF over GST control) | 1.47 fold enrichment (6-mer frequency, TF over GST control) | 1.5 fold enrichment (6-mer frequency, TF over GST control)
TTCTCT | 1.19 fold enrichment (6-mer frequency, TF over GST control) | 1.39 fold enrichment (6-mer frequency, TF over GST control) | 1.23 fold enrichment (6-mer frequency, TF over GST control) | 1.31 fold enrichment (6-mer frequency, TF over GST control) | 1.26 fold enrichment (6-mer frequency, TF over GST control) | 1.35 fold enrichment (6-mer frequency, TF over GST control) | 1.3 fold enrichment (6-mer frequency, TF over GST control) | 1.24 fold enrichment (6-mer frequency, TF over GST control)
CCCGTT | 1.13 fold enrichment (6-mer frequency, TF over GST control) | 1.19 fold enrichment (6-mer frequency, TF over GST control) | 1.1 fold enrichment (6-mer frequency, TF over GST control) | 1.2 fold enrichment (6-mer frequency, TF over GST control) | 1.19 fold enrichment (6-mer frequency, TF over GST control) | 1.27 fold enrichment (6-mer frequency, TF over GST control) | 1.17 fold enrichment (6-mer frequency, TF over GST control) | 1.16 fold enrichment (6-mer frequency, TF over GST control)
CTCGCA | 1.26 fold enrichment (6-mer frequency, TF over GST control) | 1.3 fold enrichment (6-mer frequency, TF over GST control) | 1.35 fold enrichment (6-mer frequency, TF over GST control) | 1.2 fold enrichment (6-mer frequency, TF over GST control) | 1.23 fold enrichment (6-mer frequency, TF over GST control) | 1.15 fold enrichment (6-mer frequency, TF over GST control) | 1.34 fold enrichment (6-mer frequency, TF over GST control) | 1.19 fold enrichment (6-mer frequency, TF over GST control)
AACATC | 1.43 fold enrichment (6-mer frequency, TF over GST control) | 1.41 fold enrichment (6-mer frequency, TF over GST control) | 1.45 fold enrichment (6-mer frequency, TF over GST control) | 1.68 fold enrichment (6-mer frequency, TF over GST control) | 1.35 fold enrichment (6-mer frequency, TF over GST control) | 1.64 fold enrichment (6-mer frequency, TF over GST control) | 1.5 fold enrichment (6-mer frequency, TF over GST control) | 1.4 fold enrichment (6-mer frequency, TF over GST control)
CTTTCC | 1.82 fold enrichment (6-mer frequency, TF over GST control) | 1.76 fold enrichment (6-mer frequency, TF over GST control) | 2.1 fold enrichment (6-mer frequency, TF over GST control) | 1.96 fold enrichment (6-mer frequency, TF over GST control) | 1.64 fold enrichment (6-mer frequency, TF over GST control) | 2.39 fold enrichment (6-mer frequency, TF over GST control) | 2.12 fold enrichment (6-mer frequency, TF over GST control) | 2.07 fold enrichment (6-mer frequency, TF over GST control)
TTACAC | 1.2 fold enrichment (6-mer frequency, TF over GST control) | 1.15 fold enrichment (6-mer frequency, TF over GST control) | 1.22 fold enrichment (6-mer frequency, TF over GST control) | 1.23 fold enrichment (6-mer frequency, TF over GST control) | 1.19 fold enrichment (6-mer frequency, TF over GST control) | 1.19 fold enrichment (6-mer frequency, TF over GST control) | 1.15 fold enrichment (6-mer frequency, TF over GST control) | 1.2 fold enrichment (6-mer frequency, TF over GST control)
TTTATG | 1.31 fold enrichment (6-mer frequency, TF over GST control) | 1.36 fold enrichment (6-mer frequency, TF over GST control) | 1.32 fold enrichment (6-mer frequency, TF over GST control) | 1.29 fold enrichment (6-mer frequency, TF over GST control) | 1.32 fold enrichment (6-mer frequency, TF over GST control) | 1.29 fold enrichment (6-mer frequency, TF over GST control) | 1.36 fold enrichment (6-mer frequency, TF over GST control) | 1.33 fold enrichment (6-mer frequency, TF over GST control)
TAACTA | 1.38 fold enrichment (6-mer frequency, TF over GST control) | 1.21 fold enrichment (6-mer frequency, TF over GST control) | 1.4 fold enrichment (6-mer frequency, TF over GST control) | 1.26 fold enrichment (6-mer frequency, TF over GST control) | 1.29 fold enrichment (6-mer frequency, TF over GST control) | 1.3 fold enrichment (6-mer frequency, TF over GST control) | 1.29 fold enrichment (6-mer frequency, TF over GST control) | 1.36 fold enrichment (6-mer frequency, TF over GST control)
TGGGAT | 1.05 fold enrichment (6-mer frequency, TF over GST control) | 1.15 fold enrichment (6-mer frequency, TF over GST control) | 1.17 fold enrichment (6-mer frequency, TF over GST control) | 1.17 fold enrichment (6-mer frequency, TF over GST control) | 1.15 fold enrichment (6-mer frequency, TF over GST control) | 1.2 fold enrichment (6-mer frequency, TF over GST control) | 1.18 fold enrichment (6-mer frequency, TF over GST control) | 1.23 fold enrichment (6-mer frequency, TF over GST control)
TCACTT | 1.56 fold enrichment (6-mer frequency, TF over GST control) | 1.5 fold enrichment (6-mer frequency, TF over GST control) | 1.69 fold enrichment (6-mer frequency, TF over GST control) | 1.73 fold enrichment (6-mer frequency, TF over GST control) | 1.63 fold enrichment (6-mer frequency, TF over GST control) | 1.79 fold enrichment (6-mer frequency, TF over GST control) | 1.55 fold enrichment (6-mer frequency, TF over GST control) | 1.67 fold enrichment (6-mer frequency, TF over GST control)
GCCTAA | 1.22 fold enrichment (6-mer frequency, TF over GST control) | 1.22 fold enrichment (6-mer frequency, TF over GST control) | 1.31 fold enrichment (6-mer frequency, TF over GST control) | 1.11 fold enrichment (6-mer frequency, TF over GST control) | 1.19 fold enrichment (6-mer frequency, TF over GST control) | 1.18 fold enrichment (6-mer frequency, TF over GST control) | 1.21 fold enrichment (6-mer frequency, TF over GST control) | 1.13 fold enrichment (6-mer frequency, TF over GST control)
TTTGCA | 1.13 fold enrichment (6-mer frequency, TF over GST control) | 1.31 fold enrichment (6-mer frequency, TF over GST control) | 1.14 fold enrichment (6-mer frequency, TF over GST control) | 1.23 fold enrichment (6-mer frequency, TF over GST control) | 1.21 fold enrichment (6-mer frequency, TF over GST control) | 1.24 fold enrichment (6-mer frequency, TF over GST control) | 1.26 fold enrichment (6-mer frequency, TF over GST control) | 1.32 fold enrichment (6-mer frequency, TF over GST control)
TGGCTC | 1.31 fold enrichment (6-mer frequency, TF over GST control) | 1.5 fold enrichment (6-mer frequency, TF over GST control) | 1.23 fold enrichment (6-mer frequency, TF over GST control) | 1.32 fold enrichment (6-mer frequency, TF over GST control) | 1.22 fold enrichment (6-mer frequency, TF over GST control) | 1.21 fold enrichment (6-mer frequency, TF over GST control) | 1.44 fold enrichment (6-mer frequency, TF over GST control) | 1.36 fold enrichment (6-mer frequency, TF over GST control)
